Values without a mark were called inactive. Records with an inconclusive call do not appear. Entries that show only a call come without a potency. Active and inactive are the calls of the source. Unless noted, calls come from the whole dose curve; as a rule, active = well fitted curve in the direction sought with a large enough effect; inconclusive = small, poorly fitted or top-dose-only effect, or another doubt; inactive = no such curve, though single readings can be large; an effect the other way counts as inactive or inconclusive.
Key:
[1] = molecular target: Lysosomal acid glucosylceramidase (Homo sapiens) (UniProt P04062); assay: Glucocerebrosidase-p2 (AID 348; in the data active = potency below about 10 µM; note: potency is the fitted concentration of half-maximal effect); settings: purified GBA, blue fluorogenic substrate, 40 min
How it was run: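 Normal human glucocerebrosidase (0.2 nM) with blue fluorogenic substrate (80 uM final) in citrate/phosphate pH 5.9 with 10mM sodium taurocholate, 0.01% tween-20; 40 min RT, NaOH/glycine stop; fluorescence Ex 365/Em 440; AC50 from a titration from 0.6 nM upwards.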

[2] = AP1 Signaling Pathway (AID 357; active = well fitted curve in either direction with a large enough effect, not every such curve was filed as active;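 note: ME-180 reporter cells stimulated with EGF at its EC50 level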); settings: ME-180 AP-1-bla reporter, EGF-induced, beta-lactamase ratio, 5 h; at 7.69 µM (top of the series) unless noted
How it was run: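 AP-1-bla ME-180 cells, Opti-MEM + 0.5% dialyzed FBS, plated overnight 37 °C. Cpd titration + EC50 EGF, 5 h 37 °C. CCF4 2.5 h RT; ex 405, em 460/530 ratio → %activity, AC50.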

[3] = NFAT Signaling Pathway (AID 444; active = well fitted curve in either direction with a large enough effect, not every such curve was filed as active;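 note: carbachol stimulus at about its EC50 of 1 µM final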); settings: Jurkat NFAT-bla M1, carbachol, beta-lactamase ratio, 5 h; at 7.69 µM (top of the series) unless noted
How it was run: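 Jurkat cells carrying an NFAT-driven β-lactamase reporter and co-transfected muscarinic M1 receptor were treated with compound plus carbachol (1 uM final, an EC50 level) for 5 h at 37 °C. CCF4 loading followed for 1 h at RT; 460/530 nm ratio gave %activity.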

[4] = Stat Signaling Pathway (AID 446; active = well fitted curve in either direction with a large enough effect, not every such curve was filed as active;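 note: ME-180 cervical cancer cells given 40 pM IL-6 alongside compound; SIE-controlled beta-lactamase reporter measured as 460/530 nm FRET emission ratio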); settings: ME-180 SIE beta-lactamase reporter, IL-6 stimulated, 5 h; at 7.69 µM (top of the series) unless noted
How it was run: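 Compound effects on IL-6-induced STAT reporter activity were measured in ME-180 cells. After overnight culture, cells were co-treated with 40 pM IL-6 for 5 hrs before beta-lactamase substrate loading at room temperature.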

[5] = molecular target: Glucocorticoid receptor (Homo sapiens) (UniProt P04150); assay: GR-EFC Redistribution (AID 451; calls by dose curve; note: potency is the fitted concentration of half-maximal effect); settings: CHO-K1 GR-EFC translocation, beta-gal luminescence, 2 h
How it was run: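 CHO-K1 cells stably expressing nuclear-localized β-gal enzyme acceptor and GR fused C-terminally to the enzyme donor fragment; ligand-driven nuclear translocation restores β-gal by complementation. Compounds titrated up to 46 uM final, 2 h at 37 °C; luminescence read.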

[6] = molecular target: 3',5'-cyclic-AMP phosphodiesterase 4B (Homo sapiens) (UniProt Q07343); assay: qHTS Assay for Inhibitors of PDE-IV (AID 607; active = well fitted activation curve with a large enough effect in the main read-out, with a control signal flat, not every such curve was filed as active); settings: HEK293 ACTOne CNG channel cells, membrane potential fluorescence; series mostly up to 22.9 µM
How it was run: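 ACTOne HEK293 cells carry a modified cAMP-gated CNG channel and express endogenous PDE4; plated 1000 cells/well, compounds up to 22.9 uM final. Membrane-potential dye fluorescence (ex 535/em 590) was read; parental cells received 10 uM forskolin + 100 uM RO 20-1724.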

[7] = molecular target: Cytochrome P450 3A4 (Homo sapiens) (UniProt P08684); assay: qHTS Assay for Activators of Cytochrome P450 3A4 (AID 885); settings: recombinant CYP3A4, Luciferin-PPXE luminescence, 60 min; series mostly up to 57.1 µM; note: nearly all actives have a fitted effect of over 65% in size
How it was run: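 CYP3A4 activity: Luciferin-PPXE O-dealkylation, 25uM substrate, 200mM KPO4, RT throughout. Read-out is luciferase luminescence; higher values reflect activation.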

[8] = molecular target: Dual specificity protein kinase CLK4 (Homo sapiens) (UniProt Q9HAZ1); assay: qHTS Assay for Inhibitors of CDC-like Kinase 4 (Kinase-Glo Assay) (AID 1770); settings: recombinant Clk4, Kinase-Glo ATP depletion luminescence; series mostly up to 66.7 µM; note: nearly all actives have a fitted effect of over 65% in size; note: potency is the fitted concentration of half-maximal effect
How it was run: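 25 nM Clk4 with 100 uM RS repeat peptide and 1 uM ATP (final) in Tris pH7.5, 10 mM MgCl2, 4.5 h at room temperature. Remaining ATP measured by Kinase-Glo luciferase luminescence.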

[9] = molecular target: Dual specificity protein kinase CLK4 (Homo sapiens) (UniProt Q9HAZ1); assay: qHTS Assay for Inhibitors of CDC-like Kinase 4 (ADP-Glo Assay) (AID 1771); settings: recombinant CLK4, ADP-Glo luminescence; series mostly up to 80 µM; note: nearly all actives have a fitted effect of over 70% in size; note: potency is the fitted concentration of half-maximal effect
How it was run: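 ADP production was read by ADP-Glo luminescence after residual ATP depletion, following 1 h room-temperature reaction of 25 nM Clk4, 1 uM ATP and 100 uM RS peptide with MgCl2, EGTA, DTT and Triton X-100.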

[10] = molecular target: Dual specificity protein kinase CLK4 (Homo sapiens) (UniProt Q9HAZ1); assay: qHTS Assay for Inhibitors of CDC-like Kinase 4 (ADP-FP Assay) (AID 1795); settings: Transcreener ADP fluorescence polarization; series mostly up to 50 µM; note: nearly all actives have a fitted effect of over 60% in size; note: potency is the fitted concentration of half-maximal effect;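 for activity change, negative = inhibition: recombinant human CLK4 phosphorylating RS repeat peptide at 1 µM ATP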
How it was run: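 Recombinant Clk4 (6.25 nM) phosphorylated 100 uM RS repeat peptide with 1 uM ATP in 25 mM Tris pH 7.5, 10 mM MgCl2, 0.5 mM EGTA, 2.5 mM DTT, 0.01% Triton X-100 for 1 h. ADP was detected by Transcreener ADP2 competitive fluorescence polarization after 30 min at room temperature.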

[11] = molecular target: Ubiquitin carboxyl-terminal hydrolase 1 (Homo sapiens) (UniProt O94782); assay: Inhibitors of USP1/UAF1: Pilot qHTS (AID 504865); settings: purified USP1/UAF1, Ub-rhodamine cleavage fluorescence; series mostly up to 54.9 µM; note: nearly all actives have a fitted effect of over 35% in size; note: potency is the fitted concentration of half-maximal effect;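 for activity change, negative = inhibition: rhodamine fluorescence freed from ubiquitin-rhodamine substrate followed over time; top concentration of the series differs between compounds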
How it was run: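 USP1/UAF1 complex at 1 nM preincubated 15 min at room temperature with compound, then Ub-Rho substrate added at 150 nM final. Fluorescence (480/540 nm) read kinetically in 50 mM HEPES pH 7.8, 0.5 mM EDTA, 1 mM TCEP, 0.1 mg/ml BSA, 0.01% Tween-20.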

[12] = Primary qHTS for small molecule stabilizers of the endoplasmic reticulum resident proteome: Secreted ER Calcium Modulated Protein (SERCaMP) assay (AID 1508630); settings: SH-SY5Y GLuc-SERCaMP (Gaussia luciferase released on ER calcium loss) secretion, thapsigargin, luminescence; series mostly up to 38.4 µM
How it was run: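 The SH-SY5Y reporter protocol was run at 3 concentrations up to 38.3 uM (primary) or 11 concentrations (follow-up): 16 h compound, 100 nM thapsigargin for 4 h, then extracellular luciferase luminescence.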

[13] = molecular target: Glucocorticoid receptor (Homo sapiens) (UniProt P04150); assay: GR-GFP Redistribution (AID 450;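 active = compounds whose dose series gives a full or clear partial fitted curve of increased nuclear translocation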; note: potency is the fitted concentration of half-maximal effect); settings: U2OS GR-GFP nuclear translocation, laser cytometry, 2 h
[14] = molecular target: Mitogen-activated protein kinase 10 (Mus musculus) (UniProt Q61831); assay: JNK3 AlphaScreen Assay (AID 530; active = well fitted curve in either direction with a large enough effect, not every such curve was filed as active;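 note: kinase came from lysate of stimulated human HepG2 cells; signal reports phosphorylation of biotinylated GST-cJun 1-79 at Ser73 with 10 µM ATP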); settings: JNK3 lysate, c-Jun phosphorylation; series mostly up to 57.1 µM
How it was run: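 Phosphorylation of biotinylated GST-cJun(1-79) at Ser73 is measured by AlphaScreen proximity luminescence. Enzyme is JNK3 in HepG2 lysates activated with interleukin-1beta and tumor necrosis factor alpha; ATP is 10 uM final.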

[15] = molecular target: Cytochrome P450 3A4 (Homo sapiens) (UniProt P08684); assay: qHTS Assay for Inhibitors and Substrates of Cytochrome P450 3A4 (AID 884); settings: recombinant CYP3A4, Luciferin-PPXE luminescence; series mostly up to 57.1 µM; note: potency is the fitted concentration of half-maximal effect; nearly all actives have a fitted effect of over 50% in size
How it was run: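 Luminescent readout of luciferin produced by CYP3A4 (20 nM) dealkylation of Luciferin-PPXE, 25 uM (its KM). NADPH-driven reaction ran 60 min at RT after 10 min compound preincubation; data scaled to 57 uM ketoconazole as 100% inhibition.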

[16] = qHTS Assay for Identification of Small Molecule Agonists for Hypoxia Response Element Signaling Pathway (AID 914; active = well fitted activation curve with a large enough effect in the signal ratio, with a control signal flat, not every such curve was filed as active; the % refers to the signal ratio; note: potency is the fitted concentration of half-maximal effect); settings: ME-180 (cervical carcinoma) HRE-bla reporter, beta-lactamase ratio, CoCl2, 17 h; activation: active compounds read high
How it was run: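 In Opti-MEM containing 0.5% dialyzed FBS and 10 mM HEPES, ME-180 HRE-bla cells received a compound titration and EC50 CoCl2. They were incubated 17 hours, then CCF4-loaded 2.5 hours at room temperature before ratio reading.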

Sequence of 3',5'-cyclic-AMP phosphodiesterase 4B (Homo sapiens) (Q07343 whole entry, looked up): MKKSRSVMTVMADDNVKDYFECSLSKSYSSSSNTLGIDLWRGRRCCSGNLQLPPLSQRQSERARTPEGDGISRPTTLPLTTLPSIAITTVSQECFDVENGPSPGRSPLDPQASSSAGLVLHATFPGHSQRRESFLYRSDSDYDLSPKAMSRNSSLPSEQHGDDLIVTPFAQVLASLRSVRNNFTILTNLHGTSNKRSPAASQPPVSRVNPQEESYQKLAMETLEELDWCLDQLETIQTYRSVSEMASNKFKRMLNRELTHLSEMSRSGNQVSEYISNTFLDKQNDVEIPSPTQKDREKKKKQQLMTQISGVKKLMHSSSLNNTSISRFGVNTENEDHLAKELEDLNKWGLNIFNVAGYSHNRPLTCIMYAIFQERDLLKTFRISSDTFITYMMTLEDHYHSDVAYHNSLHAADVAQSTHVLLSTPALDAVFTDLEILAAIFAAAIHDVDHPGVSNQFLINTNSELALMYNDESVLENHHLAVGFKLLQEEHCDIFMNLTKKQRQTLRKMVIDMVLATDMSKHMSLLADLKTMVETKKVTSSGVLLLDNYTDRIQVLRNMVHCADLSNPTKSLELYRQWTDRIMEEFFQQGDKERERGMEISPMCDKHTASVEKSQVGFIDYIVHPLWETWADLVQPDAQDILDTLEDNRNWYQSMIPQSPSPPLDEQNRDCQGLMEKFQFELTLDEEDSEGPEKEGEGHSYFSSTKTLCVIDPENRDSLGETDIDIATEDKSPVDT
Sequence of Glucocorticoid receptor (Homo sapiens) (P04150 whole entry, looked up, the tested form may be a part): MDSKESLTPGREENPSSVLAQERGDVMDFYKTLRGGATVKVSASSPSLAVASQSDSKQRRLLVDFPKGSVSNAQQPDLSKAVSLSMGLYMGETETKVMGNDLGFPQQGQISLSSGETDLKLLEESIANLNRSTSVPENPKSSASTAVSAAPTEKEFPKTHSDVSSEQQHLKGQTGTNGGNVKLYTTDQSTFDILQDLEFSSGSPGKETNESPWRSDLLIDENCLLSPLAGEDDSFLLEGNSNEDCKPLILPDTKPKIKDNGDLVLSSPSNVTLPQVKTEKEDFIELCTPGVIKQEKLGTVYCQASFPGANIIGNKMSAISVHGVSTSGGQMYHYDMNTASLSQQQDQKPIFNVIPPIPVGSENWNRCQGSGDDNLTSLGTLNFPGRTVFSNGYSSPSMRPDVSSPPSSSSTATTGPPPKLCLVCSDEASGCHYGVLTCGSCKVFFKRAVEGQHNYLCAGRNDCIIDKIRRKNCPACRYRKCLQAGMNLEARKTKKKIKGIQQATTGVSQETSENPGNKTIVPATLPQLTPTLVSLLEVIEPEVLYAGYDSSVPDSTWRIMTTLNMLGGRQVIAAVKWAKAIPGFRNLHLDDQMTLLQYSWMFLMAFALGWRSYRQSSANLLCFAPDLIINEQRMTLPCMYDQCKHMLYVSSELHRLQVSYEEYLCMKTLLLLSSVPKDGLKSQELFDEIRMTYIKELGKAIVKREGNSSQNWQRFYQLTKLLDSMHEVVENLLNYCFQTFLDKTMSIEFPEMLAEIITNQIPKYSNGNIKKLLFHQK
Sequence of Ubiquitin carboxyl-terminal hydrolase 1 (Homo sapiens) (O94782 whole entry, looked up): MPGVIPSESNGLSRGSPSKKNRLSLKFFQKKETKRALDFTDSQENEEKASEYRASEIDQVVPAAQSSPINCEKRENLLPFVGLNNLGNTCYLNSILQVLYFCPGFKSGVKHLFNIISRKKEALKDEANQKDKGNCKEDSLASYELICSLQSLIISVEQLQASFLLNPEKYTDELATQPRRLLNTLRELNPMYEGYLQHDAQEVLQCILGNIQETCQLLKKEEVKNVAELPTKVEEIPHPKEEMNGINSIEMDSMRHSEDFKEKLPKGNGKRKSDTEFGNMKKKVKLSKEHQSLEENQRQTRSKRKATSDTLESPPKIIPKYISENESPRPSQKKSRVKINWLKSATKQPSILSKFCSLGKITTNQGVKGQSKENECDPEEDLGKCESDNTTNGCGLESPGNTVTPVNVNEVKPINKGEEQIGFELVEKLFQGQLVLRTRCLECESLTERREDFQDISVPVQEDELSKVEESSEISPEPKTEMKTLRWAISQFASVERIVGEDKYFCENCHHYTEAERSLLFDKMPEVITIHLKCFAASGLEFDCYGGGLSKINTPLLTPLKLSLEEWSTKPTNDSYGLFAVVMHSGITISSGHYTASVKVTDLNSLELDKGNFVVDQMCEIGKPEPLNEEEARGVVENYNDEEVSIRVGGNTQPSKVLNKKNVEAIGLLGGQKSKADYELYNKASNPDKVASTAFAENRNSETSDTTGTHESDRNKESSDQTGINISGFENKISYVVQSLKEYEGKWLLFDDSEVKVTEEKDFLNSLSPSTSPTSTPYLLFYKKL
Sequence of Cytochrome P450 3A4 (Homo sapiens) (P08684 whole entry, looked up): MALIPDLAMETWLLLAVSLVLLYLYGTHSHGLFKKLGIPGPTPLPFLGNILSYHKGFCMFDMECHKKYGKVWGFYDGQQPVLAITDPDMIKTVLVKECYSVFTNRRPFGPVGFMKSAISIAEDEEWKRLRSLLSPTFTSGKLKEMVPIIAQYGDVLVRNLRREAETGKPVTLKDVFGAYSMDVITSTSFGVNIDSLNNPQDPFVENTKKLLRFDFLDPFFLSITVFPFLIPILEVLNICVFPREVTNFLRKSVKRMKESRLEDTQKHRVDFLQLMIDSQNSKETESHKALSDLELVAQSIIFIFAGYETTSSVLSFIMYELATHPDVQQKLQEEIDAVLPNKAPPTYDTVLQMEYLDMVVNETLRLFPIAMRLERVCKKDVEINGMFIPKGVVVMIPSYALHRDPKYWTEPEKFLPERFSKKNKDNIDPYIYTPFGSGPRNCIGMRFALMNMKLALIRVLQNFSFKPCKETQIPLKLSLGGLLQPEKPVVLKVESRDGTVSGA
Sequence of Lysosomal acid glucosylceramidase (Homo sapiens) (P04062 whole entry, looked up): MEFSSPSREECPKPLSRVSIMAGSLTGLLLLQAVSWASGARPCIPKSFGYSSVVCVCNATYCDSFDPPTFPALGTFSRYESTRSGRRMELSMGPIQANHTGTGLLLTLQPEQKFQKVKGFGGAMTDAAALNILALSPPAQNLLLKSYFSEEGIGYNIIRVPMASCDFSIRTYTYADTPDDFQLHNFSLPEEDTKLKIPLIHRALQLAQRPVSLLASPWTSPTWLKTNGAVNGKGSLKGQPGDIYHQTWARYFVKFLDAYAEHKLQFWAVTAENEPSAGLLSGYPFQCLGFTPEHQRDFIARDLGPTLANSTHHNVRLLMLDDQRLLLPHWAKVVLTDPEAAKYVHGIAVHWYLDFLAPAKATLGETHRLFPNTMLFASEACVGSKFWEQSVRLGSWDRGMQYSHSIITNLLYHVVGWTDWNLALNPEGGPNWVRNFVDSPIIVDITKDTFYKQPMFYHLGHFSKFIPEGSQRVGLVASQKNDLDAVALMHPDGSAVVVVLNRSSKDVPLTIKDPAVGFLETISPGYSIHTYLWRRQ
Sequence of Dual specificity protein kinase CLK4 (Homo sapiens) (Q9HAZ1 whole entry, looked up): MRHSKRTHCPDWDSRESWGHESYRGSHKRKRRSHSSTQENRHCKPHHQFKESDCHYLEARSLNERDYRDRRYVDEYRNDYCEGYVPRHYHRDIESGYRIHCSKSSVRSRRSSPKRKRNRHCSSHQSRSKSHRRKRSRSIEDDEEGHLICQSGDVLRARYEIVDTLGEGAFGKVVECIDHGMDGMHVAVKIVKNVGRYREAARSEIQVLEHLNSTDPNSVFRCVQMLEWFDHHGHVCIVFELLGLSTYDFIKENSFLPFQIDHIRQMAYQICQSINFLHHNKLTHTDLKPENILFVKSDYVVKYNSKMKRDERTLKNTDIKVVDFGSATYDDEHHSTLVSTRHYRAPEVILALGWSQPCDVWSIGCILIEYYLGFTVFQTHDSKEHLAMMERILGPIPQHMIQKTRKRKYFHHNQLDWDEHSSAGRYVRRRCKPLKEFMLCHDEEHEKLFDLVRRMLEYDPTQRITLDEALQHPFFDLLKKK

| SMILES | Potency [1] | activity change, negative = inhibition [2] | activity change, negative = inhibition [3] | activity, negative = inhibition [4] | Potency [5] | Potency [6] | Potency [7] | Potency [8] | Potency [9] | Potency [10] | Potency [11] | outcome [12] | Potency [13] | Potency [14] | Potency [15] | activation [16] | Potency [16] |
| --- | --- | --- | --- | --- | --- | --- | --- | --- | --- | --- | --- | --- | --- | --- | --- | --- | --- |
| CN(C)c1ncc2nc(-c3cccs3)c(=O)n(C)c2n1 | > 11.4 µM | 1.79% | -2.27% | 23.5% | > 46 µM | inactive | inactive | inactive | inactive | inactive | inactive | inactive | – | – | – | – | – |
| Cc1noc(C)c1-c1cncnc1Nc1ccccc1 | > 2.29 µM | 13.6% | 11.7% | 10.3% | > 46 µM | inactive | inactive | inactive | inactive | inactive | inactive | inactive | > 46 µM | inactive | 3.16 µM (active) | – | – |
| COc1ccc(-c2nc3cnc(OC)nc3n(-c3ccccc3)c2=O)cc1 | > 11.4 µM | -6.09% | 10.5% | -1.78% | > 46 µM | inactive | – | inactive | inactive | inactive | inactive | inactive | > 9.22 µM | inactive | – | – | – |
| COc1ccc2[nH]cc(CCNc3ccnc(-c4cccc(C#N)c4)n3)c2c1 | > 11.4 µM | -12.9% | 23.2% | -8.5% | > 46 µM | inactive | – | 12.6 µM (active) | 12.6 µM (active) | 8.91 µM (active) | inactive | inactive | > 46 µM | inactive | – | – | – |
| c1cncc(CNc2ncncc2-c2ccoc2)c1 | > 11.4 µM | 2.19% | 7.14% | -4.52% | > 46 µM | inactive | – | inactive | inactive | inactive | inactive | inactive | > 46 µM | inactive | – | – | – |
| COCCn1c(=O)cnc2cnc(N3CCOCC3)nc21 | > 11.4 µM | 8.71% | -0.664% | -12.6% | > 46 µM | inactive | – | inactive | inactive | inactive | inactive | inactive | > 9.22 µM | inactive | – | -5.07% | – |
| COc1ccc(-c2nc3cnc(N(C)C)nc3n(CCC#N)c2=O)cc1 | > 11.4 µM | -7.19% | -5.15% | – | > 46 µM | inactive | – | inactive | inactive | inactive | inactive | inactive | > 9.22 µM | inactive | – | – | – |
| COc1ccc2[nH]cc(CCNc3cc(-c4ccccc4Cl)ncn3)c2c1 | > 11.4 µM | 0.747% | 9.26% | -11.7% | > 46 µM | inactive | – | 12.6 µM (active) | 12.6 µM (active) | 12.6 µM (active) | 20 µM (active) | inactive | > 46 µM | inactive | – | – | – |
| CCNc1ncc2nc(-c3ccc(OC)cc3)c(=O)n(CCc3ccccc3)c2n1 | > 11.4 µM | 107% [activator] (active) | – | 122% [activator] (active) | > 46 µM | – | – | inactive | inactive | inactive | inactive | inactive | > 9.22 µM | inactive | – | – | – |
| COCCn1c(=O)c(CCc2ccccc2)nc2cnc(N3CCOCC3)nc21 | > 11.4 µM | -24.7% | -12.9% | -3.32% | > 46 µM | inactive | – | inactive | inactive | inactive | inactive | inactive | > 9.22 µM | inactive | – | – | – |
| COc1ncc2nc(-c3ccccc3)c(=O)n(C3CC3)c2n1 | > 11.4 µM | -10.7% | 7.49% | – | > 46 µM | inactive | – | inactive | inactive | inactive | inactive | inactive | > 9.22 µM | inactive | – | – | – |
| CCNc1ncc2nc(-c3cc(F)cc(F)c3)c(=O)n(Cc3ccc(F)cc3)c2n1 | > 11.4 µM | 20.2% | 28.9% | – | > 46 µM | inactive | – | inactive | inactive | inactive | inactive | inactive | – | inactive | – | – | 2 µM (active) |
| COc1ccccc1CNc1nc(-c2ccccc2OC)nc2ccccc12 | > 11.4 µM | 6.17% | -24.7% | -10.4% | > 46 µM | – | – | inactive | inactive | inactive | – | inactive | > 46 µM | inactive | – | – | – |
| COc1cccc(Cn2c(=O)c(-c3cccs3)nc3cnc(N4CCOCC4)nc32)c1 | > 11.4 µM | 21.6% | 5.78% | – | > 46 µM | inactive | – | inactive | inactive | inactive | inactive | inactive | > 9.22 µM | – | – | – | – |

— PubChem BioAssay (NCATS)
